FLuc inh-1 – Photinus pyralis luciferase inhibition; 76,000 tested, 2.5% active; Potency, µM (highest dose often 115 µM), most hits filed as inhibitors; purified P. pyralis luciferase, luminescence, biochemical; P08659; also: % is scaled to controls: 0 for no effect and ±100 for the full control effect; nearly all actives have a fitted effect of over 65% in size
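FLuc 10nM, D-luciferin 10uM, ATP 10uM, Mg acetate 10mM, Tris acetate pH 7.5, Tween/BSA; cpd qHTS; enzyme added last; CCD luminescence.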
GPT2 inh – inhibitors of human GPT2 alanine aminotransferase | 100,000 tested, 0.25% active | AID 1671188 | Potency, µM (highest dose often 57.7 µM), without a hit: at the highest dose activity change, negative = inhibition, usual class: inhibitors | Q8TD30 | Recombinant GPT2, coupled pyruvate oxidase/HRP Amplex Red fluorescence; also: % is scaled to controls: 0 for no effect and ±100 for the full control effect; nearly all actives have a fitted effect of over 60% in size
Target sequence (Q8TD30 whole entry, looked up): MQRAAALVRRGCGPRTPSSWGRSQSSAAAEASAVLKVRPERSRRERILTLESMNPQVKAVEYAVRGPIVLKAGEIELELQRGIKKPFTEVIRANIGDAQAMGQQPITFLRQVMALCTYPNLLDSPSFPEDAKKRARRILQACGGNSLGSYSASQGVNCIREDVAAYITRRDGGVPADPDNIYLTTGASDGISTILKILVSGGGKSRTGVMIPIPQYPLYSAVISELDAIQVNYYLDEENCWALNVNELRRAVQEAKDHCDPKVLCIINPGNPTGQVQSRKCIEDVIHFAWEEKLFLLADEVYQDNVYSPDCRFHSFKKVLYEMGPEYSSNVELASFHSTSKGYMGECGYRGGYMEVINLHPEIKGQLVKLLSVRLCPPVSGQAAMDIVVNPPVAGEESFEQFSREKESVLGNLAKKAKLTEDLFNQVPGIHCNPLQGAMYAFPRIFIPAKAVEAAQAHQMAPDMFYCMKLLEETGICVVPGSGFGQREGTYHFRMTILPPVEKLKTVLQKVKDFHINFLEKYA
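Fluorescence read-out: pyruvate from GPT2 turnover coupled to pyruvate oxidase, HRP and Amplex Red (0.2mM ThPP, 0.2U/mL PO and HRP, 50uM Amplex final). Substrates 250uM a-KG, 2mM L-alanine; enzyme 10ng/uL; 30 min RT.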
hNpr1 antagonist – human Npr1 receptor antagonism | P16066 | HEK293 hNpr1 GloSensor cGMP, ANP-stimulated luminescence | Potency, µM (titrated, usually from 46.3 µM), inactives show top-dose activity change, negative = inhibition, hits mostly inhibitors | 76,000 tested, 1.6% active | AID 1347048; calls by dose curve; also: % is scaled to controls: 0 for no effect and ±100 for the full control effect; nearly all actives have a fitted effect of over 60% in size
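HEK293 cells stably expressing human Npr1 and cGMP GloSensor pGS-40F, loaded 2 h with 2% GloSensor reagent, given compound 30 min at room temperature. Luminescence read before and 20 min after 0.1 nM hNppA.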
3T3 cytotox – cytotoxic compounds in NIH 3T3 cells | NIH 3T3 viability, CellTiter-Glo ATP luminescence, 48-72 h | Potency, µM (series often up to 96.7 µM), for inactives: top-dose activity change, negative = cytotoxicity, actives largely listed as inhibitors | 94,000 tested, 4.3% active; also: % is scaled to controls: 0 for no effect and ±100 for the full control effect; nearly all actives have a fitted effect of over 55% in size
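Viability of NIH 3T3 cells after 48 or 72 hr compound treatment at 37 °C was assessed by CellTiter-Glo, with luminescence imaged following a 10 min room-temperature step.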
HEK cytotox – cytotoxic compounds in HEK 293 cells | HEK 293 viability, ATP luminescence (CellTiter-Glo), 48-72 h | Potency, µM (series often up to 115 µM), without a hit: at the highest dose activity change, negative = cytotoxicity, most hits filed as inhibitors | 94,000 tested, 6.6% active; also: % is scaled to controls: 0 for no effect and ±100 for the full control effect; nearly all actives have a fitted effect of over 60% in size
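HEK 293 cells at 250 cells/well were exposed to compounds by pintool transfer for 48 or 72 hr at 37 degree Celsius, 5% CO2. Viability was read as ATP-coupled luminescence with CellTiter-Glo after 10 min at room temperature.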
FLuc SDR no ATP – binders stabilizing firefly luciferase, without ATP. 1,300 tested, 7.8% active. shares compounds with FLuc inh-1. Purified FLuc-C-HiBiT, Nano-Glo HiBiT luminescence, no ATP. Potency, µM (top dose mostly 32.7 µM), for the others: top-dose activation (signal gain), actives largely listed as activators; also: nearly all actives have a fitted effect of over 55% in size
FLuc SDR ATP – firefly luciferase binding stabilization, ATP added; shares compounds with FLuc inh-1; purified FLuc-C-HiBiT + ATP, HiBiT complementation luminescence; Potency, µM (top dose mostly 32.7 µM), without a hit: at the top dose activation (gain of signal), usual class: activators; 1,300 tested, 8.7% active;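 also: signal reports ligand binding via conformational change of the enzyme rather than luciferase catalysis; % of control where 0% means no effect; nearly all actives have a fitted effect of over 55% in size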
FLuc inh-2 – blocks firefly luciferase enzymatic activity; shares compounds with FLuc inh-1; purified FLuc-C-HiBiT enzyme, luciferin luminescence; Potency, µM (series often up to 32.7 µM), for the others: top-dose activity change, negative = inhibition, most hits filed as inhibitors; 1,300 tested, 42% active; AID 1963320; also: % is scaled to controls: 0 for no effect and ±100 for the full control effect; nearly all actives have a fitted effect of over 70% in size
Active calls of the source: *; i = inactive; ? = inconclusive; . = no result shown; [ ] = dose if it differs, or a comment. This is a sample that favours compounds with a hit; in the whole collection about 10% have one here. Unless noted, calls follow the shape of the dose curve; as a rule, active = well fitted curve in the direction sought with a large enough effect; inconclusive = small, poorly fitted or top-dose-only effect, or another doubt; inactive = no such curve, though single readings can be large; an effect the other way counts as inactive or inconclusive. Potency is read from the fitted curve at half-maximal effect.

SMILES | FLuc inh-1 | GPT2 inh | hNpr1 antagonist | 3T3 cytotox | HEK cytotox | FLuc SDR no ATP | FLuc SDR ATP | FLuc inh-2
O=C(NCCN1CCOCC1)c1ccc(-c2ccc(N3CCSCC3)nc2)cc1 | ? | -8% | -14% | -7% | ? | . | . | .
COc1cccc(C(=O)Nc2ccc(-c3nc4ccc(C)cc4s3)cc2)c1OC | . | . | . | . | . | 15% | 10% | -4%
CC(=O)N1CCCCCC1c1nc(-c2cccnc2)no1 (stereo unspecified) | i | -11% | -2% | -23% | -7% | . | . | .
CC(C)CCNC(=O)c1c(OCC2CC2)cc(=O)n2c1CCOCC2 | i | -10% | 3% | -10% | -6% | . | . | .
O=C(O)C1CCc2nnc(C3CCCN([S+](=O)([O-])c4cccc(C(F)(F)F)c4)C3)n21 (stereo unspecified) | . | -2% | . | -8% | 0% | . | . | .
CN(Cc1cncs1)Cc1ccccc1C(F)(F)F | i | -7%[88.5 µM] | 0%[70.6 µM] | -18%[138 µM] | -14%[172 µM] | . | . | .
O=C(NCc1cccc(Cl)c1)C1CCCN(c2ccnc3ccnn23)C1 (stereo unspecified) | . | 1% | . | ? | ? | . | . | .
COc1cccc(-c2cc3c(=O)n(CCNC(=O)C4CCN(C(C)=O)CC4)ccn3n2)c1 | 14µM* | i | 6% | -5% | i | ? | ? | ?
COc1ccc(-c2noc([C@@H]3C[C@@H](O)CN3Cc3ccc(C)cc3)n2)cc1 | ? | -6%[88.5 µM] | 0%[70.6 µM] | -9%[174 µM] | ? | . | . | .
CCOC(=O)[C@H]1O[C@H]1C(=O)N[C@@H](CC(C)C)C(=O)NCCC(C)C | . | i | . | . | . | . | . | .
Cc1ccc(C2Cn3nnc(C(=O)N4CCC(C(=O)Nc5ccccc5)CC4)c3CO2)cc1 (stereo unspecified) | 13µM* | i | -3% | 5% | 12% | 13% | ? | ?
O=C(Cc1cccc(Cl)c1)N1CCn2c(nnc2-c2ccccc2)C1 | 2.8µM* | 1% | -24% | ? | -21% | 14% | 19% | ?
COc1cccc(CN2CCC(N3C(=O)C4(CCCCC4)C3c3ccncc3)CC2)c1OC (stereo unspecified) | i | -21% | -4% | ? | ? | . | . | .
O=C1CCCCC(C(=O)NCCN2CCOCC2)N1 (stereo unspecified) | i | i | -2% | i | 16% | . | . | .
CCOC(=O)C1CCN(C(=O)CC(c2ccc3c(c2)OCO3)c2c[nH]c3ccccc23)CC1 (stereo unspecified) | i | -34% | 0% | ? | ? | . | . | .
COc1ccccc1C(=O)Nc1onc2c1CCCC2 | . | . | . | . | . | 14% | ? | 9.9µM*
CC[C@H](C)[C@H](N)C(=O)N1CCC2(CCC(=O)N(Cc3ccccc3)C2)CC1 | i | 3%[11.5 µM] | 5% | -8% | 2% | . | . | .
Cc1ccccc1C(=O)N1CCN(c2cc(-c3ccc(F)cc3)[nH]n2)CC1 | i | i | -21% | ? | ? | . | . | .
COc1ccc(S(=O)(=O)N2CCCC(Cc3nncn3C)C2)cc1 (stereo unspecified) | i | i | -12% | i | i | . | . | .
CC(C)C(=O)N1Cc2ccccc2CC2(CCCN2CC2CCOCC2)C1 (stereo unspecified) | . | 2% | . | -5% | -20% | . | . | .
CC1(NC(=O)C2CC2)CN(Cc2nc(-c3cccc(F)c3)cs2)C1 | 2.8µM* | 0%[88.5 µM] | 25µM* | -20%[138 µM] | ? | ? | 19%[49.3 µM] | ?
CCOc1ccc(-c2cn3nc(CC(C)C)sc3n2)cc1 | . | . | . | . | . | 26% | 16% | 5µM*
COc1ccc(NC(=O)Cn2c(-c3ccccc3)nc(C)cc2=O)cc1 | i | 1% | -25% | ? | ? | . | . | .
COCCN1CCC2(C1)CN(C)c1ccc(C(=O)Nc3ccn(C)n3)cc12 (stereo unspecified) | . | . | . | . | . | ? | ? | 10µM*
CCS(=O)(=O)N1C[C@@H](C(=O)NCc2ccc(C(C)C)cc2)[C@H](c2ccncc2)C1 | i | i | 2% | -23% | ? | . | . | .
SMILES | FLuc inh-1 | GPT2 inh | hNpr1 antagonist | 3T3 cytotox | HEK cytotox | FLuc SDR no ATP | FLuc SDR ATP | FLuc inh-2
CC(C)N1CCC2(CC1)CN(C(=O)c1cn(C)cn1)Cc1ccccc1O2 | . | i | . | ? | ? | . | . | .
O=C(C1CC1)N1CCC(c2noc(-c3cccnc3)n2)C1 (stereo unspecified) | i | i | -2% | i | 0% | . | . | .
COc1cccc(CNc2nc3ccccc3c3nc(-c4cccc(C)c4)nn23)c1 | . | . | . | . | . | 19% | 13% | ?
Cc1nn(-c2ccc(F)cc2)c(Oc2ccccc2F)c1CCC(=O)N1CCSCC1 | i | 4% | -16% | ? | ? | . | . | .
COc1cccc(C(=O)N2CCCN(c3ccc4nnc(C5CC5)n4n3)CC2)c1 | . | . | . | -30% | -10% | . | . | .
CN(C)C(=O)c1ccc(-c2ncc3c(n2)OCCN(Cc2ccccc2)C3=O)cc1 | i | ? | 1%[70.6 µM] | -21%[138 µM] | ? | . | . | .
CN1CCC(NC(=O)C(C)(C)Oc2nn(Cc3ncccn3)c3ccccc23)CC1 | . | . | . | . | . | 14%[49.3 µM] | 11%[49.3 µM] | 0%[49.3 µM]
CC1CCCCN1c1csc2ccc(F)cc2c1=O (stereo unspecified) | . | . | . | . | . | 29% | 19% | 8.8µM*
CCOc1ccccc1C(=O)N1CCCN(c2cc(-c3ccc(Cl)cc3)[nH]n2)CC1 | i | -2% | -23% | ? | ? | . | . | .
O=C(C1CC1)N1CCC(C(=O)N2CCC(c3ccccc3)CC2)CC1 | . | -8%[88.5 µM] | . | ? | -26%[172 µM] | . | . | .
CC1CCN(C(=O)c2cc3c(s2)CCC(C(=O)O)C3)CC1 (stereo unspecified) | 13µM* | -7% | 0% | -30% | -9% | 10% | 19% | ?
O=C(NC1CC1)C1CCN(C(=O)c2ncn3c2COC(c2ccc(Cl)cc2)C3)CC1 (stereo unspecified) | ? | -7% | 4% | -5% | -4% | . | . | .
Cc1cc(CNC(=O)C2(C(N)=O)CC2)c2[nH]c(-c3ccccc3)c(C)c2c1 | 13µM* | -23% | ? | ? | 22µM* | 26% | ? | 11µM*
O[C@H]1CC[C@@H](Cc2cc(-c3ccc(F)cc3)on2)O[C@@H]1CNC1CCOCC1 | ? | -1%[88.5 µM] | -30%[70.6 µM] | 0%[174 µM] | i | . | . | .
NC(=O)C1CCN(c2ncnc3c2cnn3-c2ccccc2)CC1 | . | . | . | . | . | 15% | 12% | -9%
COc1ccc(Nc2ccnc(N3CCC(C(=O)N4CCOCC4)CC3)n2)cc1 | . | ? | . | -25% | -30% | . | . | .
CCOc1ccc(-c2cc(CCCC(=O)NCCc3ccc(OCC)c(OCC)c3)no2)cc1 | . | . | . | . | . | 13% | ? | 3.5µM*
COc1ccc(-c2nc3ccccc3s2)cc1NC(=O)c1ccc(C#N)cc1F | . | . | . | . | . | 13% | 9% | -1%
Cc1cnc(C2CC2)n1C1CCN(C(=O)Nc2ccccc2F)CC1 | . | -6% | . | -16% | -13% | . | . | .

Compound activity (PubChem)
